The campaign covered roughly 13,000 compounds. About 3,200 (25%) showed an effect of 50% or more. This is one part of the list.
Each compound was assayed on P. falciparum stage V gametocytes. Settings: 48 h, 5 µM; inhibitor.
Parameters: BacTiter-Glo ATP luminescence viability of purified stage V gametocytes in 384-well plates, per cent inhibition versus DMSO

Compared with `Cc1nn(-c2ccccc2)c2nc(-c3ccccc3)cc(C(=O)N3CCOCC3)c12` [TCMDC-124527], `Cc1cccc2[nH]c(-c3cccc(-c4ccc(NC(=O)CN5CCOCC5)cc4)c3)nc12` [TCMDC-136970] is lower in “% Inhibition” value: -18.66% for the first, -20.19% for the second.

Going from `Cc1cc(N2CCCC2)nc(Nc2ccc(NC(=O)CC(C)C)cc2)n1` [TCMDC-124715] to `Cc1cc(N(C)C2CCN(CC3CCCCC3)C2)nc(Nc2ccc(Br)cc2)n1` (stereo not shown) [TCMDC-137023], the “% Inhibition” value falls from 12.42% to -48.72%.

Going from `COc1ccc(S(=O)(=O)NC2CCN(c3ccnc4cc(Cl)ccc34)C2)cc1` (stereo not shown) [TCMDC-133649] to `Cc1cnc(CNCc2ccc(S(=O)(=O)Nc3ccc(Oc4cccc(Cl)c4)cc3)cc2)cn1` [TCMDC-136202], the “% Inhibition” value falls from 9.561% to -12.09%.

Compared with `NC(N)=NN=Cc1ccccc1OCc1ccccc1Cl` [TCMDC-124250], `NC(N)=NN=Cc1cc([N+](=O)[O-])ccc1Sc1ccccc1CO` [TCMDC-137883] is lower in “% Inhibition” value: 59.45% for the first, 34.86% for the second.

Going from `CC(=O)C1(c2ccccc2)CCN(CCC2(c3ccc(Cl)c(Cl)c3)CN(C(=O)CC(C)C)CCO2)CC1` (stereo not shown) [TCMDC-135324] to `CCCCCC(=O)N1CCOC(CCN2CCC(c3ccccc3)CC2)(c2ccc(Cl)c(Cl)c2)C1` (stereo not shown) [TCMDC-135328], the “% Inhibition” value rises from -34.64% to -33.56%.

Going from `CC(=O)Nc1ccc(S(=O)(=O)N(Cc2cccc(Oc3ccccc3)c2)C2CCN(C/C=C(\C)CCC=C(C)C)CC2)cc1` [TCMDC-139619] to `COc1cc(CN2CCC(C(=O)Nc3ccc(-c4cccc(C)c4)cc3)CC2)ccc1O` [TCMDC-124633], the “% Inhibition” value falls from 47.01% to 46.38%.

First: O=S(=O)(Nc1cccc(F)c1CNCc1ccccn1)c1ccc(Cl)c(Cl)c1 [TCMDC-132598]
Second: Clc1ccc2c(NCc3ccccn3)ccnc2c1 [TCMDC-125103]
The “% Inhibition” value of the first is higher: 71.21% for the first, 3.053% for the second.

Compared with `CCCN1CCN(CC(O)CNC(=O)Nc2ccc(Cl)cc2)CC1` (stereo not shown) [TCMDC-134645], `CCCCN1CCN(CC(O)CNC(=O)Nc2ccc(Cl)cc2)CC1` (stereo not shown) [TCMDC-134646] is higher in “% Inhibition” value: -0.7262% for the first, 4.082% for the second.

First: CCN(CC)C(=NCCCCCCN=C(NC(=N)c1ccc(Cl)cc1)N(CC)CC)NC(=N)c1ccc(Cl)cc1 [TCMDC-131806]
Second: CCN(CC)C(=NC(=N)NCCCCCCNC(=N)N=C(Nc1ccc(Cl)cc1)N(CC)CC)Nc1ccc(Cl)cc1 [TCMDC-131807]
The “% Inhibition” value of the first is higher: 117.9% for the first, 113% for the second.

First: CCN(CC)/C(=N/C(=N)Nc1ccc(Cl)c(Cl)c1)NCCCCCCN/C(=N\C(=N)Nc1ccc(Cl)c(Cl)c1)N(CC)CC [TCMDC-131808]
Second: CCN(CC)C(=NC(=N)Nc1ccc(Cl)cc1)NCCCCCCCCNC(=NC(=N)Nc1ccc(Cl)cc1)N(CC)CC [TCMDC-131812]
The “% Inhibition” value of the first is lower: 116.2% for the first, 116.8% for the second.

Going from `CC(=O)Nc1ccc(OCCCCCOc2ccc(NC(C)=O)cc2Cl)c(Cl)c1` [TCMDC-137222] to `COc1ccccc1N1CCN(CCCCN(C(=O)Nc2cccc(Cl)c2)C(=O)Nc2cccc(Cl)c2)CC1` [TCMDC-131986], the “% Inhibition” value falls from -37.52% to -74.5%.

Going from `CCN1CCN(CC(O)CNC(=O)Nc2ccc(Cl)cc2)CC1` (stereo not shown) [TCMDC-134634] to `CCCCCCN1CCN(Cc2cccc(NC(=O)c3cccc(OCC)c3)c2)CC1` [TCMDC-134614], the “% Inhibition” value falls from 26.07% to -30.42%.

First: COc1ccc(CCN(C)CCCCNC(=O)c2ccc(NC(=O)c3ccc(Cl)cc3)cc2)c(OC)c1 [TCMDC-138506]
Second: COc1ccccc1CCN(C)CCN1CCC(NC(=O)c2ccc(-c3ccc(C(F)(F)F)cc3)cc2)CC1 [TCMDC-138797]
The “% Inhibition” value of the first is higher: 49.32% for the first, 43.57% for the second.

First: CC(=NNC(=N)N)C(=O)Nc1ccc(Cl)c(Cl)c1 [TCMDC-137564]
Second: O=C(Nc1ccc(OC2CCN(Cc3ccsc3)CC2)c(Cl)c1)c1cccs1 [TCMDC-133740]
The “% Inhibition” value of the first is lower: -28.53% for the first, -2.262% for the second.

First: C[C@@H]([C@@H](CCCCc1ccccc1)C(=O)N[C@H](C(=O)Nc1cccnc1)C(C)(C)C)N(O)C=O [TCMDC-138380]
Second: CC(CCc1ccccc1)NCC(O)c1ccc2c3c(cccc13)C(=O)N2C (stereo not shown) [TCMDC-131252]
The “% Inhibition” value of the first is lower: -15.27% for the first, 17.04% for the second.

First: CCN(C(=O)c1ccc(NC(=O)c2cccs2)cc1)c1nc2c(C)cccc2s1 [TCMDC-125338]
Second: CC(=O)N[C@H](C(=O)Nc1ccc(-c2cccc(-c3nc4c(C)cccc4[nH]3)c2)cc1)C(C)C [TCMDC-136853]
The “% Inhibition” value of the first is higher: 37.84% for the first, -50.38% for the second.

Going from `CCn1c(Cc2ccccc2)nnc1SCC(=O)N1c2ccccc2Sc2ccccc21` [TCMDC-124373] to `COc1ccc(-c2c(-c3ccc(OCc4ccccc4)cc3O)n[nH]c2C(F)(F)F)cc1` [TCMDC-124771], the “% Inhibition” value rises from -22.31% to -11.85%.

Going from `Cc1cccc2[nH]c(-c3ccc(-c4ccc(NC(=O)C(C)CN(C)C)cc4)cc3)nc12` (stereo not shown) [TCMDC-137105] to `Cc1cccc2[nH]c(-c3cccc(-c4ccc(NC(=O)C(C)CN(C)C)cc4)c3)nc12` (stereo not shown) [TCMDC-137111], the “% Inhibition” value rises from -73.49% to 95.4%.

Compared with `Cc1cccc2[nH]c(-c3cccc(-c4cccc(NC(=O)C(C)CN5CCN(C)CC5)c4)c3)nc12` (stereo not shown) [TCMDC-137150], `Cc1cccc2[nH]c(-c3ccc(-c4cccc(NC(=O)C(C)CN5CCN(C)CC5)c4)cc3)nc12` (stereo not shown) [TCMDC-137144] is lower in “% Inhibition” value: 88.37% for the first, 36.55% for the second.

Compared with `CCC(C)NC(=O)Nc1ccc(-c2cccc(-c3nc4c(C)cccc4[nH]3)c2)cc1` (stereo not shown) [TCMDC-133238], `CCC(C)NC(=O)Nc1cccc(-c2cccc(-c3nc4c(C)cccc4[nH]3)c2)c1` (stereo not shown) [TCMDC-133239] is higher in “% Inhibition” value: -3.731% for the first, 36.1% for the second.

Compared with `Cc1cccc2[nH]c(-c3cccc(-c4cccc(NC(=O)C(C)CN(C)C)c4)c3)nc12` (stereo not shown) [TCMDC-137110], `Cc1cccc2[nH]c(-c3cccc(-c4ccc(NC(=O)C(C)C(=O)NC(C)C)cc4)c3)nc12` (stereo not shown) [TCMDC-132149] is higher in “% Inhibition” value: -50.7% for the first, -14.66% for the second.

Going from `Cc1cccc2[nH]c(-c3cccc(-c4ccc(NC(=O)C(C)CN5CCOCC5)cc4)c3)nc12` (stereo not shown) [TCMDC-137138] to `Cc1cccc2[nH]c(-c3cccc(-c4ccc(NC(=O)C(C)CN5CCN(C)CC5)cc4)c3)nc12` (stereo not shown) [TCMDC-137151], the “% Inhibition” value falls from 85.59% to 58.09%.

Compared with `COc1cc(Cc2cnc(N)nc2N)cc(OCCCCCCN2C(=O)c3ccccc3C2=O)c1OC` [TCMDC-138043], `CCc1cc(-c2n[nH]c(C(F)(F)F)c2-c2ccccc2)c(O)cc1OC` [TCMDC-123700] is higher in “% Inhibition” value: 3.318% for the first, 70.95% for the second.

First: Cc1ccc(C(C#N)c2ccc3c(C(F)(F)F)cc(C(F)(F)F)nc3n2)cc1 (stereo not shown) [TCMDC-123762]
Second: CS(=O)(=O)c1ccc(CNCc2ccc(-c3ccc(-c4nc5cc(C(F)(F)F)ccc5[nH]4)s3)cc2)cc1.O=C(O)C(F)(F)F [TCMDC-132906]
The “% Inhibition” value of the first is lower: -33.32% for the first, -5.935% for the second.

First: CCc1cc(-c2onc(C(F)(F)F)c2-c2ccccc2)c(O)cc1OC [TCMDC-124464]
Second: COc1ccc2nc(-c3ccccc3)cc(NN=Cc3ccc([N+](=O)[O-])cc3)c2c1 [TCMDC-142045]
The “% Inhibition” value of the first is higher: 25.65% for the first, 15.04% for the second.

Going from `COc1ccc(NC(=O)Nc2nc3ccccc3s2)cc1N1CCN(C)CC1` [TCMDC-139872] to `O=C(NCCCN1CCN(c2cccc(Cl)c2)CC1)c1ccc(-c2nc3cc(Cl)c(Cl)cc3[nH]2)cc1` [TCMDC-140077], the “% Inhibition” value rises from -6.741% to 1.638%.

First: COc1cccc(OC)c1CN1CCC(N(C)CCCCCCCCCN2CCC(OC(=O)Nc3ccccc3-c3ccccc3)CC2)CC1 [TCMDC-134690]
Second: COc1cccc(OC)c1CN1CCC(N(C)CCCCCCCCN2CCC(OC(=O)Nc3ccccc3-c3ccccc3)CC2)CC1 [TCMDC-134684]
The “% Inhibition” value of the first is higher: 126.7% for the first, 106.8% for the second.

Compared with `NCC(=O)c1cc2c(cc1N)OCCO2` [TCMDC-131879], `Nc1nc(N)c2cc(S(=O)(=O)c3ccc4ccccc4c3)ccc2n1` [TCMDC-137192] is higher in “% Inhibition” value: -22.77% for the first, 3.776% for the second.

Compared with `C=C(F)c1sc(CNCCCNc2nc3ccccc3[nH]2)c(C)c1Br` [TCMDC-141307], `CCN(CC)CCCC(C)Nc1cc(C=Cc2ccccc2Cl)nc2cc(Cl)ccc12` (stereo not shown) [TCMDC-124294] is higher in “% Inhibition” value: 13.46% for the first, 59.52% for the second.

First: OC1(c2ccccc2)CCN(Cc2cccc(-c3c[nH]c4nc(NC5CCCC5)ncc34)c2)C1 (stereo not shown) [TCMDC-133775]
Second: CC(=O)N(Cc1ccc(CC(C)NCCc2cccc(Cl)c2)cc1)Cc1ccc(CC(C)NCCc2cccc(Cl)c2)cc1 (stereo not shown) [TCMDC-139678]
The “% Inhibition” value of the first is lower: -50.17% for the first, 112.1% for the second.

First: CC(Cc1ccc(CN(CC(N)=O)Cc2ccc(CC(C)NCCc3cccc(Cl)c3)cc2)cc1)NCCc1cccc(Cl)c1 (stereo not shown) [TCMDC-139804]
Second: CCCN(CCC)CCCCC(C)Nc1c2ccc(Cl)cc2nc2ccc(OC)cc12 (stereo not shown) [TCMDC-137515]
The “% Inhibition” value of the first is higher: 113.4% for the first, 50.13% for the second.

Going from `CCN(CC)CCCC(C)Nc1cc(C)nc2cc(Cl)ccc12` (stereo not shown) [TCMDC-124246] to `CCN(CC)CCCC(C)Nc1ccnc2cc(Cl)ccc12` (stereo not shown) [TCMDC-123988], the “% Inhibition” value falls from 33.92% to 8.457%.

Compared with `CCCN(CCC)C(C)CCC(C)Nc1c2ccc(Cl)cc2nc2ccc(OC)cc12` (stereo not shown) [TCMDC-137516], `CCN(CC)CCCC(C)Nc1ccnc2ccc(OC)cc12.Cl.O` (stereo not shown) [TCMDC-123888] is lower in “% Inhibition” value: 50.36% for the first, 15.61% for the second.

For `CCN(CC)CCCC(C)Nc1cc(C=Cc2ccc([N+](=O)[O-])cc2)nc2ccc(OC)cc12.O=P(O)(O)O` (stereo not shown) [TCMDC-124247], the “% Inhibition” value was 98.87%.
